# Results reported in PubChem BioAssay (Tox21).
# Unmarked numbers belong to inactive results. Results filed as inconclusive are left out. A call without a number means that no potency is given here. Active and inactive are the calls of the source. Unless noted, the call rests on the fitted dose curve; in most records, active means well fitted curve in the direction sought with a large enough effect in the repeat runs; inconclusive means weak or mixed curves; inactive means no such curve, though single readings can be large; an effect the other way counts as inactive or inconclusive.
# Assays:
# [1] = qHTS assay to identify small molecule agonists of the hypoxia (HIF-1) signaling pathway - cell viability counter screen (AID 1224844; calls by dose curve; further: nearly all actives have a fitted effect of over 50% in size)
# Procedure, shortened: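 In this counter screen, HRE-bla ME-180 cell viability after 17 hrs of compound exposure at 37C was read by CellTiter-Glo luminescence, multiplexed with the beta-lactamase reporter measurement.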
# [2] = qHTS assay to identify small molecule agonists of H2AX (AID 1224845; active means well fitted activation curve with a large enough effect in the signal ratio in the repeat runs, not every such curve was filed as active; the % refers to the signal ratio)
# Procedure, shortened: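 Wild-type CHO-K1 cells, plated overnight, exposed 3hr at 37C to 15 concentrations (0.76% DMSO final). Lysed, then HTRF anti-pH2AX (S139) cryptate and anti-H2AX-d2 antibodies, 24 hr room temperature; 665/620 nm emission read.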
# [3] = qHTS assay to identify small molecule agonists of the hypoxia (HIF-1) signaling pathway (AID 1224846; active means well fitted activation curve with a large enough effect in the signal ratio in the repeat runs, not every such curve was filed as active; the % refers to the signal ratio)
# Procedure, shortened: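 ME-180 HRE-bla reporter cells; compounds in DMSO, 17 h at 37C; read-out beta-lactamase via CCF4-AM FRET.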
# [4] = qHTS assay to identify small molecule agonists of H2AX - cell viability counter screen (AID 1224847; calls by dose curve; further: nearly all actives have a fitted effect of over 30% in size; further: potency means the concentration at half of the fitted maximal effect)
# Procedure, shortened: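 Counter-screen for viability: CellTiter-Glo ATP luminescence read after 3 h compound treatment (15-point titration, 0.76% DMSO final) of CHO-K1 cells at 37C, with 30 min room-temperature reagent incubation.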
# [5] = qHTS assay to identify small molecule agonists of the estrogen related receptor (ERR) signaling pathway from Tox21 library (AID 1224849; calls by dose curve; further: nearly all actives have a fitted effect of over 15% in size); conditions: ERR reporter cell line, ONE-Glo luciferase, 18 h; at 92.4 µM (top of the series) unless noted
# Procedure, shortened: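 Luciferase activity in ERR pathway reporter cells served as the agonist readout; exposure lasted 18 h at 37 C, with ONE-Glo detection after 30 min at room temperature.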
# [6] = qHTS RealTime-Glo MT Cell Viability Assay in HepG2 cells - 24 hour (AID 1224867); further: nearly all actives have a fitted effect of over 50% in size
# Procedure, shortened: (§1)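 Tox21 10K library screened in qHTS format on HepG2 cells carrying RealTime-Glo reagents. Compounds were added after a 5 h preincubation, and the luminescent signal from continuous culture was measured repeatedly during 40 h treatment.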
# [7] = qHTS RealTime-Glo MT Cell Viability Assay in HEK293 cells - 32 hour (AID 1224868); further: nearly all actives have a fitted effect of over 50% in size; further: potency means the concentration at half of the fitted maximal effect
# Procedure, shortened: (§2)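 Luminescence generated by NanoLuc from substrate produced by living HEK293 cells served as the viability signal. Each value reflects the reading at its stated time point during continuous 40 h compound exposure at 37 C.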
# [8] = A CellTox Green Cytotoxicity Assay to monitor cytotoxicity in HEK293 cells - 0 hour (AID 1224869); further: nearly all actives have a fitted effect of over 50% in size
# Procedure, shortened: (§3)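 Real-time, in one plate: 600 HEK293 cells/well with dead-cell DNA dye, pinned compound after 5 h, 37 C incubation over 40 h; viable cells give no appreciable fluorescence.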
# [9] = qHTS RealTime-Glo MT Cell Viability Assay in HepG2 cells - 40 hour (AID 1224870); further: nearly all actives have a fitted effect of over 50% in size
# Procedure, shortened: (§4)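 HepG2 cells (600/well) mixed with RealTime-Glo MT reagent, settled 5 h at 37 C/5% CO2 before compound addition. Nonlytic NanoLuc luminescence from viable-cell prosubstrate reduction read repeatedly during 40 h treatment at 37 C.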
# [10] = A CellTox Green Cytotoxicity Assay to monitor cytotoxicity in HEK293 cells - 40 hour (AID 1224871); further: nearly all actives have a fitted effect of over 45% in size
# Procedure, shortened: as §3
# [11] = qHTS RealTime-Glo MT Cell Viability Assay in HEK293 cells - 16 hour (AID 1224872); further: nearly all actives have a fitted effect of over 50% in size; further: potency means the concentration at half of the fitted maximal effect
# Procedure, shortened: as §2
# [12] = qHTS RealTime-Glo MT Cell Viability Assay in HepG2 cells - 8 hour (AID 1224873); further: nearly all actives have a fitted effect of over 55% in size
# Procedure, shortened: as §4
# [13] = qHTS RealTime-Glo MT Cell Viability Assay in HEK293 cells - 40 hour (AID 1224874); conditions: RealTime-Glo luminescence; max response: hits give low values; further: nearly all actives have a fitted effect of over 50% in size; further: potency means the concentration at half of the fitted maximal effect
# Procedure, shortened: (§5)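 Kinetic, non-lysing viability readout. Seed HEK293 (600/well) with reagent, incubate 5 h at 37 C/5% CO2, pin 23 nL compound in DMSO, incubate at 37 C, read luminescence at 0, 8, 16, 24, 32, 40 h.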
# [14] = A CellTox Green Cytotoxicity Assay to monitor cytotoxicity in HEK293 cells - 24 hour (AID 1224875); further: nearly all actives have a fitted effect of over 45% in size
# Procedure, shortened: as §3
# [15] = A CellTox Green Cytotoxicity Assay to monitor cytotoxicity in HepG2 cells - 16 hour (AID 1224876); further: nearly all actives have a fitted effect of over 45% in size
# Procedure, shortened: (§6)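 Cytotoxicity was tracked as dead-cell DNA fluorescence in HepG2 cells treated with test compounds at 37 C; each time-point value comes from one kinetic series spanning 0, 8, 16, 24, 32 and 40 h.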
# [16] = qHTS RealTime-Glo MT Cell Viability Assay in HepG2 cells - 32 hour (AID 1224877); further: nearly all actives have a fitted effect of over 55% in size
# Procedure, shortened: as §1
# [17] = A CellTox Green Cytotoxicity Assay to monitor cytotoxicity in HepG2 cells - 24 hour (AID 1224878); further: nearly all actives have a fitted effect of over 45% in size
# Procedure, shortened: as §6
# [18] = A CellTox Green Cytotoxicity Assay to monitor cytotoxicity in HepG2 cells - 40 hour (AID 1224879); further: nearly all actives have a fitted effect of over 40% in size; further: potency means the concentration at half of the fitted maximal effect
# Procedure, shortened: as §6
# [19] = qHTS RealTime-Glo MT Cell Viability Assay in HEK293 cells - 0 hour (AID 1224880)
# Procedure, shortened: as §5
# [20] = qHTS assay to identify small molecule antagonists of the estrogen related receptor (ERR) signaling pathway from Tox21 library (AID 1224848); further: nearly all actives have a fitted effect of over 50% in size; further: potency means the concentration at half of the fitted maximal effect
# Procedure, shortened: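 Compounds dissolved in DMSO are pin-transferred onto ERR reporter cells (2,000 per well) that have settled for 6 h at 37 C. Plates then incubate 18 h at 37 C before ONE-Glo luciferase reagent and a luminescence read 30 min later.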
smiles,measurement,setting,value
CCOC(=O)CCN(SN(C)C(=O)Oc1cccc2c1OC(C)(C)C2)C(C)C,Potency,[1],inactive
same,Potency,[2],inactive
same,Potency,[3],inactive
same,Potency,[4],inactive
same,"activity change, positive = activation",[5],-43.3%
same,Potency,[6],inactive
same,Potency,[7],inactive
same,Potency,[8],inactive
same,Potency,[9],inactive
same,Potency,[10],inactive
same,Potency,[11],inactive
same,Potency,[12],inactive
same,max response,[13],-6%
same,Potency,[14],inactive
same,Potency,[15],inactive
same,Potency,[16],inactive
same,Potency,[17],inactive
same,Potency,[18],inactive
same,Potency,[19],inactive
Oc1cc(Cl)cc(Cl)c1,Potency,[1],inactive
same,Potency,[2],inactive
same,Potency,[3],inactive
same,Potency,[4],90.7 µM (active)
same,Potency,[20],61.8 µM (active)
same,"activity change, positive = activation",[5],-48.8%
same,Potency,[6],inactive
same,Potency,[8],inactive
same,Potency,[9],inactive
same,Potency,[12],inactive
same,Potency,[15],inactive
same,Potency,[16],inactive
same,Potency,[18],inactive
same,Potency,[19],inactive
CNC(C)(C)Cc1ccccc1,Potency,[1],inactive
same,Potency,[2],inactive
same,Potency,[3],inactive
same,Potency,[4],inactive
same,Potency,[6],inactive
same,Potency,[7],inactive
same,Potency,[8],inactive
same,Potency,[9],inactive
same,Potency,[10],inactive
same,Potency,[11],inactive
same,Potency,[12],inactive
same,max response,[13],6.36%
same,Potency,[14],inactive
same,Potency,[15],inactive
same,Potency,[16],inactive
same,Potency,[17],inactive
same,Potency,[18],inactive
same,Potency,[19],inactive
CC(Cc1ccc(OCC(=O)O)cc1)NCC(O)c1csc(C(F)(F)F)n1 (centres undefined),Potency,[1],inactive
same,Potency,[2],inactive
same,Potency,[3],inactive
same,Potency,[4],inactive
same,"activity change, positive = activation",[5],13.9%
same,Potency,[6],inactive
same,Potency,[7],inactive
same,Potency,[8],inactive
same,Potency,[9],inactive
same,Potency,[10],inactive
same,Potency,[11],inactive
same,Potency,[12],inactive
same,max response,[13],-5.31%
same,Potency,[14],inactive
same,Potency,[15],inactive
same,Potency,[16],inactive
same,Potency,[17],inactive
same,Potency,[18],inactive
same,Potency,[19],inactive
CCN(CC)CCN1C(=O)CN=C(c2ccccc2F)c2cc(Cl)ccc21,Potency,[1],inactive
same,Potency,[2],inactive
same,Potency,[3],inactive
same,Potency,[4],inactive
same,Potency,[6],inactive
same,Potency,[7],inactive
same,Potency,[8],inactive
same,Potency,[9],inactive
same,Potency,[10],inactive
same,Potency,[11],inactive
same,Potency,[12],inactive
same,max response,[13],-8.22%
same,Potency,[14],inactive
same,Potency,[15],inactive
same,Potency,[16],inactive
same,Potency,[17],inactive
same,Potency,[18],inactive
C[C@H]1[C@H](c2ccc(Cl)cc2)SC(=O)N1C(=O)NC1CCCCC1,Potency,[1],inactive
same,Potency,[2],inactive
same,Potency,[3],inactive
same,Potency,[4],inactive
same,Potency,[20],30.6 µM (active)
same,Potency,[6],inactive
same,Potency,[7],49 µM (active)
same,Potency,[8],inactive
same,Potency,[9],inactive
same,Potency,[10],inactive
same,Potency,[11],38.9 µM (active)
same,Potency,[13],43.6 µM (active)
same,Potency,[14],inactive
same,Potency,[16],inactive
same,Potency,[17],inactive
same,Potency,[18],inactive
same,Potency,[19],inactive
COc1cnc(OC)n2nc(NS(=O)(=O)c3c(OCC(F)F)cccc3C(F)(F)F)nc12,Potency,[1],inactive
same,Potency,[2],inactive
same,Potency,[3],inactive
same,Potency,[4],inactive
same,Potency,[20],inactive
same,Potency,[6],inactive
same,Potency,[7],inactive
same,Potency,[8],inactive
same,Potency,[9],inactive
same,Potency,[10],inactive
same,Potency,[11],inactive
same,Potency,[12],inactive
same,max response,[13],16.5%
same,Potency,[14],inactive
same,Potency,[15],inactive
same,Potency,[16],inactive
same,Potency,[17],inactive
same,Potency,[18],inactive
ClCBr,Potency,[1],inactive
same,Potency,[2],inactive
same,Potency,[3],inactive
same,Potency,[4],inactive
same,Potency,[20],inactive
same,"activity change, positive = activation",[5],5.96%
same,Potency,[6],inactive
same,Potency,[7],inactive
same,Potency,[8],inactive
same,Potency,[9],inactive
same,Potency,[10],inactive
same,Potency,[11],inactive
same,Potency,[12],inactive
same,max response,[13],7.13%
same,Potency,[14],inactive
same,Potency,[16],inactive
same,Potency,[17],inactive
same,Potency,[18],inactive
same,Potency,[19],inactive
Cc1ccn2nc(S(=O)(=O)Nc3c(F)cccc3F)nc2n1,Potency,[1],inactive
same,Potency,[2],inactive
same,Potency,[3],inactive
same,Potency,[4],inactive
same,Potency,[20],inactive
same,"activity change, positive = activation",[5],1.87%
same,Potency,[6],inactive
same,Potency,[7],inactive
same,Potency,[8],inactive
same,Potency,[9],inactive
same,Potency,[10],inactive
same,Potency,[11],inactive
same,Potency,[12],inactive
same,max response,[13],12.5%
same,Potency,[14],inactive
same,Potency,[15],inactive
same,Potency,[16],inactive
same,Potency,[18],inactive
same,Potency,[19],inactive
CSSC,Potency,[1],inactive
same,Potency,[2],inactive
same,Potency,[3],inactive
same,Potency,[4],inactive
same,Potency,[20],inactive
same,"activity change, positive = activation",[5],-6.7%
same,Potency,[6],inactive
same,Potency,[8],inactive
same,Potency,[9],inactive
same,Potency,[10],inactive
same,Potency,[11],inactive
same,Potency,[12],inactive
same,Potency,[14],inactive
same,Potency,[15],inactive
same,Potency,[16],inactive
same,Potency,[18],7.86 µM (active)
same,Potency,[19],inactive
C#CC1(O)CCCCC1,Potency,[1],inactive
same,Potency,[2],inactive
same,Potency,[3],inactive
same,Potency,[4],inactive
same,"activity change, positive = activation",[5],1.06%
same,Potency,[6],inactive
same,Potency,[7],inactive
same,Potency,[8],inactive
same,Potency,[9],inactive
same,Potency,[10],inactive
same,Potency,[11],inactive
same,Potency,[12],inactive
same,max response,[13],19.4%
same,Potency,[14],inactive
same,Potency,[16],inactive
Nc1ccc(Cl)cc1C(=O)c1ccccc1F,Potency,[1],inactive
same,Potency,[2],inactive
same,Potency,[3],inactive
same,Potency,[4],inactive
same,Potency,[20],inactive
same,"activity change, positive = activation",[5],7.6% [at 42.5 µM]
same,Potency,[6],inactive
same,Potency,[7],inactive
same,Potency,[8],inactive
same,Potency,[9],inactive
same,Potency,[10],inactive
same,Potency,[11],inactive
same,Potency,[12],inactive
same,max response,[13],-9.35%
same,Potency,[14],inactive
same,Potency,[16],inactive
same,Potency,[19],inactive
CC(C)NCC(O)c1ccccc1Cl (centres undefined),Potency,[1],inactive
same,Potency,[2],inactive
same,Potency,[3],inactive
same,Potency,[4],inactive
same,Potency,[20],inactive
same,"activity change, positive = activation",[5],0.518% [at 42.5 µM]
same,Potency,[6],inactive
same,Potency,[7],inactive
same,Potency,[8],inactive
same,Potency,[9],inactive
same,Potency,[10],inactive
same,Potency,[11],inactive
same,Potency,[12],inactive
same,max response,[13],1.74%
same,Potency,[14],inactive
same,Potency,[15],inactive
same,Potency,[16],inactive
same,Potency,[17],inactive
same,Potency,[18],inactive
same,Potency,[19],inactive
O=[N+]([O-])c1ccccc1-c1ccccc1,Potency,[1],inactive
same,Potency,[2],inactive
same,Potency,[3],inactive
same,Potency,[4],inactive
same,Potency,[20],inactive
same,"activity change, positive = activation",[5],-1.13%
same,Potency,[6],inactive
same,Potency,[7],inactive
same,Potency,[8],inactive
same,Potency,[9],inactive
same,Potency,[10],inactive
same,Potency,[11],inactive
same,Potency,[12],inactive
same,max response,[13],4.62%
same,Potency,[14],inactive
same,Potency,[15],inactive
same,Potency,[16],inactive
same,Potency,[17],inactive
same,Potency,[18],inactive
same,Potency,[19],inactive
Cc1cc2c3c(c1)C(c1ccccc1)=N[C@@H](NC(=O)c1ccncc1)C(=O)N3CC2,Potency,[1],inactive
same,Potency,[2],inactive
same,Potency,[3],inactive
same,Potency,[4],inactive
same,Potency,[20],inactive
same,"activity change, positive = activation",[5],-15.6%
same,Potency,[6],inactive
same,Potency,[7],inactive
same,Potency,[8],inactive
same,Potency,[9],inactive
same,Potency,[10],inactive
same,Potency,[11],inactive
same,Potency,[12],inactive
same,max response,[13],-16.5%
same,Potency,[14],inactive
same,Potency,[15],inactive
same,Potency,[16],inactive
same,Potency,[17],inactive
same,Potency,[18],inactive
same,Potency,[19],inactive
